“And” between values parts separate entries of the source, which are not always exact repeats. Identical values can stand only once. About 83,000 compounds went through this panel and 20% of them were active in at least one assay; those are over-represented in the sample as a whole.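 Growth was measured after 48 h exposure to one concentration of compound in 96-well plates. Values under 10 count as active.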 The source made the active and inactive calls.
Legend:
Assay in all cases: NCI-60 one-dose screen, 48 h (100 = growth as untreated, 0 = no growth, -100 = all killed)
[1] = system: EKVX NSCLC; details: 10 µM unless noted
[2] = system: SN12C renal
[3] = system: UO-31 renal
[4] = system: TK-10 renal
[5] = system: ACHN renal
[6] = system: CAKI-1 renal
[7] = system: A498 renal
[8] = system: CCRF-CEM leukemia; details: 10 µM unless noted
[9] = system: MOLT-4 leukemia; details: 10 µM unless noted

Measured: growth

Cc1ccc(N)cc1S(=O)(=O)O
inactive: [1] 109% and 105% | [2]; 10 µM unless noted 103% and 106% | [3]; 10 µM unless noted 84.4% and 91.5% | [4]; 10 µM unless noted 75% and 135% | [5]; 10 µM unless noted 101% and 118% | [6]; 10 µM unless noted 96.8% and 106% | [7]; 10 µM unless noted 113% | [8] 60.6% and 109% | [9] 94.4%

N#Cc1c(N)nc2c(c(-c3ccc(Cl)cc3)nn2-c2ccccc2)c1C#N
inactive: [1] 83% [100 µM] | [2]; 10 µM unless noted 105% [100 µM] | [3]; 10 µM unless noted 96.6% [100 µM] | [4]; 10 µM unless noted 128% [100 µM] | [5]; 10 µM unless noted 86.9% [100 µM] | [6]; 10 µM unless noted 108% [100 µM] | [7]; 10 µM unless noted 113% [100 µM] | [8] 98.9% [100 µM] | [9] 114% [100 µM]

COc1ccc(CCO)cc1
inactive: [1] 107% | [2]; 10 µM unless noted 100% | [3]; 10 µM unless noted 96.9% | [4]; 10 µM unless noted 96.3% | [5]; 10 µM unless noted 103% | [6]; 10 µM unless noted 102% | [7]; 10 µM unless noted 97.2% | [8] 101%

CCCC(=O)Oc1ccc(CC)cc1
inactive: [1] 99% | [2]; 10 µM unless noted 98.5% | [3]; 10 µM unless noted 93.7% | [4]; 10 µM unless noted 97.2% | [5]; 10 µM unless noted 107% | [6]; 10 µM unless noted 96.1% | [7]; 10 µM unless noted 78.1% | [8] 107% | [9] 101%

CCC(C)(O)CCC(C)(O)CC (stereo not given)
inactive: [1] 99.4% | [2]; 10 µM unless noted 108% | [3]; 10 µM unless noted 91% | [4]; 10 µM unless noted 103% | [5]; 10 µM unless noted 111% | [6]; 10 µM unless noted 101% | [7]; 10 µM unless noted 114% | [8] 101% | [9] 102%

CCN(CC)C(=S)SCCO
inactive: [1] 106% | [2]; 10 µM unless noted 105% | [3]; 10 µM unless noted 93.8% | [4]; 10 µM unless noted 86% | [6]; 10 µM unless noted 107% | [7]; 10 µM unless noted 75.6% | [8] 100%

COc1ccc(CCN=Cc2ccc(Cl)cc2)cc1OC
inactive: [1] 111% | [2]; 10 µM unless noted 99.5% | [3]; 10 µM unless noted 83.7% | [4]; 10 µM unless noted 107% | [5]; 10 µM unless noted 106% | [6]; 10 µM unless noted 101% | [7]; 10 µM unless noted 95.3% | [8] 105% | [9] 99.9%

COc1ccc2oc3c(ccc[n+]3C)c(=O)c2c1
inactive: [1] 93.3% | [2]; 10 µM unless noted 110% | [3]; 10 µM unless noted 91.9% | [4]; 10 µM unless noted 97.6% | [5]; 10 µM unless noted 99.1% | [6]; 10 µM unless noted 98.2% | [7]; 10 µM unless noted 95.7% | [8] 110% | [9] 103%

Clc1ccc2sc(-c3ccccc3)nc2c1
inactive: [1] 88.1% | [2]; 10 µM unless noted 95.6% | [3]; 10 µM unless noted 77.6% | [4]; 10 µM unless noted 126% | [6]; 10 µM unless noted 90.7% | [7]; 10 µM unless noted 92.5% | [8] 87% | [9] 92.3%

Cc1c(O)nc(N)[nH]c1=O
inactive: [1] 106% | [2]; 10 µM unless noted 109% | [3]; 10 µM unless noted 82.9% | [4]; 10 µM unless noted 126% | [5]; 10 µM unless noted 108% | [6]; 10 µM unless noted 110% | [7]; 10 µM unless noted 109% | [8] 90.1% | [9] 102%

CCOC(=O)c1ccncc1
inactive: [1] 104% | [2]; 10 µM unless noted 98.9% | [3]; 10 µM unless noted 90.2% | [4]; 10 µM unless noted 99.4% | [5]; 10 µM unless noted 119% | [6]; 10 µM unless noted 104% | [7]; 10 µM unless noted 86.8% | [8] 108% | [9] 104%

COc1cc2oc3cc(=O)cc4oc(-c5ccccc5)cc(c2c2c1CCC(c1ccccc1)O2)c43 (stereo not given)
59.8% (inactive) and 8.17% (active): [4]; 100 µM
inactive: [1] 88.4% | [2]; 10 µM unless noted 78.3% | [3]; 10 µM unless noted 57.9% | [4]; 10 µM 120% | [5]; 10 µM unless noted 72.7% | [6]; 10 µM unless noted 57.4% | [7]; 10 µM unless noted 114% | [8] 88.3% | [9] 72.5%

O=C(O)c1c2c(nc3ccccc13)Cc1ccccc1-2
inactive: [1] 104% and 72.5% | [2]; 10 µM unless noted 108% and 87% | [3]; 10 µM unless noted 73.6% and 63.6% | [4]; 10 µM unless noted 114% and 101% | [5]; 10 µM unless noted 103% and 101% | [6]; 10 µM unless noted 98% and 86.2% | [7]; 10 µM unless noted 78.5% and 95.6% | [8] 91.1% and 77.3% | [9] 96.2% and 114%

N#CC(=S)Nc1ccc(Cl)c(Cl)c1
inactive: [1] 10.9% | [4]; 10 µM 17.5% | [8] 28.4%
active: [2]; 10 µM unless noted -7.92% | [3]; 10 µM unless noted -1.39% | [4]; 100 µM 8.11% and -69.1% | [5]; 10 µM unless noted 0.0372% | [6]; 10 µM unless noted -6.76% | [7]; 10 µM unless noted -12%

O=C(c1ccccc1)C1(Br)CCCCC1
inactive: [1] 87.3% | [2]; 10 µM unless noted 93.6% | [3]; 10 µM unless noted 82.2% | [4]; 10 µM unless noted 103% | [5]; 10 µM unless noted 100% | [6]; 10 µM unless noted 89% | [7]; 10 µM unless noted 102% | [8] 97.5% | [9] 103%

CS/C(=C\c1ccc(C(=O)c2ccc(C)cc2)n1C)S(C)=O (stereo not given)
inactive: [1] 63.8% [100 µM] | [2]; 10 µM 82% | [2]; 100 µM 80.9% | [3]; 10 µM 92.2% | [3]; 100 µM 57.8% | [4]; 10 µM 108% | [4]; 100 µM 87% | [5]; 10 µM 87.4% | [5]; 100 µM 83.2% | [6]; 10 µM 75.5% | [6]; 100 µM 63.2% | [7]; 10 µM 108% | [7]; 100 µM 109% | [8] 72.5% [100 µM]

Cc1cc(Cl)nc(Nc2ccccc2)n1
inactive: [1] 93.8% | [2]; 10 µM unless noted 96.1% | [3]; 10 µM unless noted 102% | [4]; 10 µM unless noted 94.4% | [5]; 10 µM unless noted 98.9% | [6]; 10 µM unless noted 78.7% | [7]; 10 µM unless noted 93.3% | [8] 99.3% | [9] 94.8%

COc1cc([C@@H]2c3cc4c(cc3[C@H](O)[C@H]3COC(=O)[C@@H]23)OCO4)cc(OC)c1OC
active: [7]; 10 µM unless noted -5.77% and -29.6%
17.4% (inactive) and 0.767% (active): [8]
13.5% (inactive) and 4.58% (active): [9]
22.9% (inactive) and 8.72% (active): [6]; 10 µM unless noted
inactive: [1] 28.6% and 35.4% | [2]; 10 µM unless noted 20.6% and 33% | [3]; 10 µM unless noted 23.3% and 36.9% | [4]; 10 µM unless noted 21.1% and 69.2% | [5]; 10 µM unless noted 25.2% and 31.8%

COc1ccc2nccc(Cl)c2c1
inactive: [1] 101% | [2]; 10 µM unless noted 98.7% | [3]; 10 µM unless noted 91.5% | [4]; 10 µM unless noted 103% | [5]; 10 µM unless noted 106% | [6]; 10 µM unless noted 97.3% | [7]; 10 µM unless noted 95.1% | [8] 109% | [9] 106%

N#Cc1ccc(/C=C/C(=O)c2ccccc2)cc1
active: [3]; 10 µM unless noted -37.5%
-35.1% (active) and 29.4% (inactive): [9]
inactive: [1] 95.9% and 111% | [2]; 10 µM unless noted 96.2% and 92.6% | [4]; 10 µM unless noted 98.9% and 55.8% | [5]; 10 µM unless noted 112% and 92.9% | [7]; 10 µM unless noted 112% and 84.1%
17.6% (inactive) and 3.61% (active): [8]

S=c1ccc2ccccc2[nH]1
inactive: [1] 107% and 103% | [2]; 10 µM unless noted 101% | [3]; 10 µM unless noted 88.2% and 80.9% | [4]; 10 µM unless noted 105% and 108% | [5]; 10 µM unless noted 101% and 109% | [6]; 10 µM unless noted 96.5% | [7]; 10 µM unless noted 110% | [8] 103% and 101% | [9] 93.3% and 100%

CCN(CC)CCO/N=C1\CC(c2ccc(OC)c(OC)c2)Oc2ccccc21 (stereo not given)
inactive: [1] 96.3% | [2]; 10 µM unless noted 99.1% | [3]; 10 µM unless noted 71.7% | [4]; 10 µM unless noted 86.9% | [5]; 10 µM unless noted 101% | [6]; 10 µM unless noted 83.3% | [7]; 10 µM unless noted 112% | [8] 93% | [9] 90.6%

O=[N+]([O-])c1ccc(NC2CCCCC2)nc1
inactive: [1] 101% and 106% | [2]; 10 µM unless noted 104% and 108% | [3]; 10 µM unless noted 90% and 76.3% | [4]; 10 µM unless noted 103% and 101% | [5]; 10 µM unless noted 101% and 97.5% | [6]; 10 µM unless noted 96.7% and 95.7% | [7]; 10 µM unless noted 102% | [8] 103% and 96.3% | [9] 95.2% and 106%

O=C1c2cccnc2-c2ncccc21
inactive: [1] 99.6% [100 µM] | [2]; 10 µM unless noted 108% [100 µM] | [3]; 10 µM unless noted 97.1% [100 µM] | [4]; 10 µM unless noted 97.1% [100 µM] | [6]; 10 µM unless noted 103% [100 µM] | [7]; 10 µM unless noted 103% [100 µM] | [8] 106% [100 µM] | [9] 117% [100 µM]

NNc1ncnc2cccc(Cl)c12
inactive: [1] 90.8% | [2]; 10 µM unless noted 87.6% | [3]; 10 µM unless noted 89.1% | [4]; 10 µM unless noted 99.9% | [5]; 10 µM unless noted 96.4% | [6]; 10 µM unless noted 107% | [7]; 10 µM unless noted 108% | [8] 102% | [9] 108%

From PubChem BioAssay (NCI)
